Source: PubChem BioAssay (National Center for Advancing Translational Sciences (NCATS))
Compounds with a hit are over-represented: about 12% of the library has one in this group of screens.
Pf growth 96h = Primary qHTS for delayed death inhibitors of the malarial parasite plastid, 96 hour incubation; 6.9% of 320,000 active; P. falciparum luciferase reporter growth, 96 h; Potency, µM (highest dose often 28.7 µM), for the others: top-dose activity change, negative = inhibition, most hits filed as inhibitors; AID 504834, 2011; also: % is scaled to controls: 0 for no effect and ±100 for the full control effect
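Delayed-death screen, second-generation endpoint: infected erythrocytes, 2% hematocrit, 0.05% parasitemia final; 96 hours at 37 C, 5% CO2; luciferase detection reagent; luminescence decrease equals reduced growth.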
NS1 function inh = qHTS Assay for Inhibitors of Influenza NS1 Protein Function; Potency, µM (series often up to 46.1 µM), for inactives: at the highest dose activity, positive = more growth; 0.4% of 270,000 active; AID 2326, 2010; calls by dose curve; also: actives are rising curves; nearly all actives have a fitted effect of over 50% in size
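Growth recovery, yeast-based: influenza A NS1 expressed in S. cerevisiae causes slow growth, and suppressors are detected by OD600. The parent strain without NS1 is used as positive control.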
Pf growth 48h = Primary qHTS for delayed death inhibitors of the malarial parasite plastid, 48 hour incubation. P. falciparum luciferase growth in erythrocytes, 48 h. Potency, µM (doses to about 28.7 µM), for the others: at the highest dose activity change, negative = inhibition, most hits filed as inhibitors. 5.9% of 310,000 active. AID 504832, 2011; also: % is scaled to controls: 0 for no effect and ±100 for the full control effect
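Growth was read as firefly luciferase luminescence after a 48 h, 37 C, 5% CO2 exposure of compounds to reporter-bearing P. falciparum cultures (0.1% parasitemia, 2% hematocrit final) in Albumax-supplemented RPMI 1640.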
HCV inh = qHTS Assay for Inhibitors of Hepatitis C Virus (HCV) | Potency, µM (highest dose often 41.8 µM), for inactives: at the highest dose activity change, negative = inhibition, usual class: inhibitors | 3.4% of 340,000 active | Huh7.5.1 HCVcc-Cre infection, luciferase reporter, 44 h; also: % is scaled to controls: 0 for no effect and ±100 for the full control effect
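Seed cells (1,000/well) for 4 h; treat with compound and infect with HCVcc-Cre, moi about 0.5. Incubate 44 h, then detect luciferase activity.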
AMA1-RON2 inh = qHTS for Inhibitors of AMA1-RON; Towards Development of Antimalarial Drug Lead: Primary Screen. Plasmodium falciparum AMA1 (3D7) - RON2 peptide interaction. AlphaScreen AMA1-biotinylated RON2 peptide binding. Potency, µM (highest dose often 58.2 µM), without a hit: at the top dose activity change, negative = inhibition, usual class: inhibitors. 0.2% of 360,000 active. AID 720542, 2013;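 also: 0% = vehicle wells and -100% = peptide control; nearly all actives have a fitted effect of over 45% in size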
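AMA1 (3D7) with his tag at 25 nM final met compounds first, then biotinylated RON2 peptide at 25 nM; detection used donor plus acceptor beads, 10 µg/mL apiece, read by AlphaScreen after 30 min at room temperature.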
SARS PLP yeast = qHTS of Yeast-based Assay for SARS-CoV PLP | S. cerevisiae expressing SARS-CoV PLpro, growth rescue | Potency, µM (top dose mostly 32.9 µM), for inactives: at the highest dose activity, positive = growth rescue, actives largely listed as activators | 0.19% of 330,000 active; calls by dose curve; also: 0% is about no effect; nearly all actives have a fitted effect of over 55% in size
Starred values were filed as active, the others as inactive; i = inactive; ? = inconclusive; . = no result given; [ ] = another dose, or the depositor's remark. Unless noted, calls follow the shape of the dose curve; as a rule, active = well fitted curve in the direction sought with a large enough effect; inconclusive = small, poorly fitted or top-dose-only effect, or another doubt; inactive = no such curve, though single readings can be large; an effect the other way counts as inactive or inconclusive. Potency is read from the fitted curve at half-maximal effect.

SMILES | Pf growth 96h | NS1 function inh | Pf growth 48h | HCV inh | AMA1-RON2 inh | SARS PLP yeast
COCC(C)N1CCC(Oc2ccc(C(=O)NCc3ccccn3)cc2)CC1 (stereo not given) | 12µM* | 4% | 11% | 4% | 24% | 1%
CCN(CC(=O)NCc1cccs1)C(=O)c1ccc(-c2ccccc2F)o1 | ? | . | -29% | 2% | 12% | -1%
O=C(N/N=C/c1ccc(-c2ccccc2Cl)o1)c1ccccc1 | -5% | . | ? | 13µM* | 15% | -2%
CN(Cc1ccc(Cl)c(Cl)c1)C(=O)C1=CC=CN2CCS(=O)(=O)N=C12 | 1.5µM* | . | 9.3µM* | ? | -9% | -3%
COc1ccc(-c2csc(N(Cc3ccco3)C(=O)c3cccs3)n2)cc1 | 6.6µM* | -3% | ? | ? | -14% | -1%
O=C1CC(NNC(=O)c2cccc(F)c2)C(=O)N1 (stereo not given) | 11% | 2% | ? | 7% | -8% | 1%
CCNC(=O)C1(C)CCCN(Cc2cc3ccccc3o2)C1 (stereo not given) | . | . | . | . | 1% | .
Cc1cc(OC(C)C(=O)NCC2CCC(C(=O)O)CC2)c2c(C)cc(=O)oc2c1 (stereo not given) | -2% | 5% | -4% | 9% | 17% | 4%
Cc1ccc(NC(=O)C2CCN(S(=O)(=O)c3cccs3)CC2)cc1C | ? | -1% | . | ? | 36% | 5%
CCOC(=O)c1c(C)n(C)c2ccc(OCC(N)=O)cc12 | 10µM* | 6% | 3% | -17% | 0% | -1%
Cc1cccc(-c2nn(-c3ccccc3)cc2C(=O)NCC(c2cccs2)N2CCOCC2)c1 (stereo not given) | ? | . | 13µM* | ? | -19% | 7%
COc1ccc(C(C(=O)NC2CCCC2)N(Cc2ccccc2)C(=O)c2snc(C(N)=O)c2N)cc1OC (stereo not given) | ? | 12% | 0% | 2% | 2% | 3%
COc1ccc(CN2CCN(C(=O)c3ccc(S(=O)(=O)N4CCCCCC4)cc3)CC2)cc1 | ? | . | 10µM* | ? | -5% | 0%
CC1(C)Cc2c(ccc3ccccc23)/C(=C/C(=O)N2CCCCC2)N1 | ? | 11% | 10µM* | ? | ? | -6%
CC1CCC(C(C)C)C(OC(=O)Cn2c(-c3ccccc3)[n+](C)c3ccccc32)C1 (stereo not given) | 245% | -7% | 0.47µM* | ? | 6% | -11%
COCCNC(=O)C(c1ccc(F)cc1)N(Cc1cccs1)C(=O)CCC(=O)Nc1ccccn1 (stereo not given) | 16% | -14% | 6% | 8% | 5% | 0%
CCOc1ccc2nc(NC(=O)CN3CCOCC3)sc2c1 | 1% | 0% | 4.1µM* | 2% | -5% | 3%
CCCn1c(C)cc(C(=O)CN2C(=O)c3ccccc3S2(=O)=O)c1C | . | . | . | . | -5% | .
COc1ccc(C(=O)Nc2ccc(N3CCN(C(=O)c4cccs4)CC3)cc2)cc1Br | 9.3µM* | -15% | ? | -18% | -6% | 3%
COCCN1C(=O)N[C@@H](c2cccc(F)c2)C(C(=O)OC)=C1C | 41% | 0% | 42% | 11% | 0% | -2%
O=C(CNCC1CCCO1)Nc1ccc(N2CCCCCC2)cc1 (stereo not given) | 0.26µM* | -4% | -9% | -11% | ? | 4%
CCCCCCCCCCCCCCCCCCNC(=O)OCC(COP(=O)([O-])OCC[n+]1ccsc1)OC (stereo not given) | . | 2% | . | . | . | .
CCCNC(=O)c1cc(C2CCCCN2S(C)(=O)=O)on1 (stereo not given) | . | . | . | . | -4% | .
O=C(/C=C/Nc1ccc(Br)cn1)c1cccc(OC(F)F)c1 | 274% | . | 264% | ? | 7% | -3%
COc1ccc(NC(=O)c2cc(S(=O)(=O)N(Cc3ccccc3)c3ccccc3)ccc2Cl)cn1 | ? | 17% | ? | ? | -12% | -7%
SMILES | Pf growth 96h | NS1 function inh | Pf growth 48h | HCV inh | AMA1-RON2 inh | SARS PLP yeast
CCCCN(C(=O)CSc1nc2ccccc2s1)c1c(N)n(CCCC)c(=O)[nH]c1=O | . | . | . | -2% | 18% | 0%
COCCn1c(SCC(=O)Nc2ccccc2F)nc2c([nH]c3ccccc32)c1=O | ? | -1% | -7% | 2% | 24% | 2%
O=C(Nc1nc(-c2cccs2)cs1)c1cccc(S(=O)(=O)N2CCCCCC2)c1 | . | ? | -21% | 11µM* | 42% | 5%
O=C(NCc1ccccc1F)C1CCCN1C(=O)Nc1ccc(F)cc1 (stereo not given) | 0% | 0% | 6% | 4% | 9% | 1%
O=C(N/N=C/c1sc(N2CCCCC2)nc1-c1cccs1)C1CC1 | 5.2µM* | . | 10µM* | ? | 14% | -2%
CC(C)c1c(C(=O)N/N=C/c2ccc(C(F)(F)F)cc2)nnn1-c1nonc1N | ? | -7% | ? | 5.6µM* | 7% | 5%
Cc1cccc(NC(=O)CCn2cnnn2)c1 | -22% | . | 7% | 17% | 11% | -5%
CCCCn1c(=O)[nH]c(=O)c2c1nc(-c1ccccc1F)n2Cc1ccccc1OC | ? | . | ? | 10µM* | -19% | 2%
CN1CCN(c2ccc3nc(-c4ccc5nc(-c6ccc(O)cc6)[nH]c5c4)[nH]c3c2)CC1 | . | -43% | . | . | . | .
COc1ccc(Cl)cc1NC(=O)CN(C)C(=O)c1ccc(-n2cncn2)cc1 | . | . | . | 0% | -8% | -15%
CCC(C(=O)NCCCN(CC)Cc1ccccc1)n1nc(C)c2sc3ccccc3c2c1=O (stereo not given) | 41% | -5% | 10µM* | ? | -1% | 3%
CSc1ccccc1-c1nc(-c2ccncc2)no1 | -26% | -39% | . | -58% | 18% | -2%
NC(=O)C1=CC2C3C=CC2(O)C(=O)OC3O1 (stereo not given) | . | . | . | 8.9µM* | 10% | .
COc1cc(SC)ccc1C(=O)N1CCN(S(=O)(=O)/C=C/c2ccccc2)CC1 | ? | . | ? | 12% | -3% | -6%
Cc1ccc(NC(=O)Cn2c([N+](=O)[O-])cnc2C)cc1Cl | 49% | 5% | 13% | 2% | 12% | 1%
NC(=O)CC(NC(=O)c1ccccc1)c1ccc(NCc2ccccc2)c([N+](=O)[O-])c1 (stereo not given) | 9.3µM* | 64% | ? | 10µM* | -1% | 0%
CC1=C(C(=O)Nc2ccccc2C(=O)N2CCN(c3ccccc3)CC2)SCCO1 | . | . | . | . | -17% | .
CCN1CC(CN(C)Cc2cn(-c3ccc(C)cc3)nc2-c2cccc(C)c2)CC1=O (stereo not given) | ? | -2% | 10µM* | -12% | -6% | 1%
COc1cccc2c1c(NC(=O)Nc1ccc(F)cc1F)nn2C | -9% | 3% | 4% | 4% | 8% | -2%
CN1/C(=C\C=C2/SC(=S)N(CC(=O)O)C2=O)C(C)(C)c2ccccc21 | ? | 9% | -4% | 16% | 20µM* | 0%
